Source: PubChem BioAssay
A selection: hits, their analogues and other compounds. The true share with any hit is near 2.4%.
Pol iota inh: blocks human DNA polymerase iota activity; Pol iota fluorescent replication assay, 10 min; Potency, µM (top dose mostly 115 µM), without a hit: top-dose activity, negative = inhibition, most hits filed as inhibitors; 390,000 tested, 1% active; AID 588590
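Fluorescent replication assay read twice, at 0 min and 10 min after adding 50 nM (final) substrate. Enzyme (10 nM) and compounds were first incubated 15 min at room temperature; enzyme-free buffer wells were negative controls.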
Pol kappa inh-1: inhibitors of human DNA polymerase kappa | Potency, µM (top dose mostly 107 µM), for the others: top-dose activity, negative = inhibition, actives largely listed as inhibitors | AID 588579 | purified Pol kappa, fluorescent DNA synthesis assay, 10 min | Q9UBT6 | 400,000 tested, 0.53% active; further: on the % scale 0 is the no-effect control and ±100 the full control effect
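Readout: fluorescence, taken kinetically at 0 and 10 min. Conditions: 10 nM Pol kappa, 15 min RT compound preincubation, 50 nM substrate final. Controls: enzyme-free buffer wells.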
Pol eta inh-1: inhibitors of human DNA polymerase eta; Potency, µM (doses to about 114 µM), without a hit: top-dose activity change, negative = inhibition, hits mostly inhibitors; AID 588591; 390,000 tested, 1.2% active; recombinant Pol eta, fluorescent DNA replication assay; Q9Y253; further: on the % scale 0 is the no-effect control and ±100 the full control effect
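Pol eta at 10 nM preincubated with compounds 15 min at room temperature; reaction started with fluorescent substrate (50 nM final) and read kinetically at 0 and 10 min.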
Pol beta inh: inhibitors of human DNA polymerase beta; AID 485314; 340,000 tested, 1.3% active; Pol beta primer extension/strand displacement, fluorescence kinetic; Potency, µM (highest dose often 114 µM), for inactives: at the highest dose activity change, negative = inhibition, most hits filed as inhibitors; further: on the % scale 0 is the no-effect control and ±100 the full control effect
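Homogeneous kinetic assay of primer extension and strand displacement by 10 nM Pol beta, preincubated 15 min at room temperature with compound before 50 nM substrate (final) was added. Read at 0 and 10 min; four-parameter Hill fit.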
FEN1 inh: inhibitors of human flap endonuclease 1; P39748; Recombinant FEN1 flap cleavage, fluorescence, 15 min; Potency, µM (highest dose often 114 µM), without a hit: at the highest dose activity change, negative = inhibition, hits mostly inhibitors; 390,000 tested, 0.35% active; AID 588795; further: on the % scale 0 is the no-effect control and ±100 the full control effect; nearly all actives have a fitted effect of over 65% in size
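In this screen, 50 nM flap DNA substrate was added to 10 nM FEN1 pretreated with compound for 15 min at room temperature; cleavage was followed with reads at 0 and 15 min, and Hill fitting gave concentration–response parameters.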
WRN inhibitor: WRN helicase (human) inhibition. Potency, µM (doses to about 114 µM), without a hit: at the highest dose activity change, negative = inhibition, most hits filed as inhibitors. 360,000 tested, 0.46% active. Q14191. WRN helicase unwinding, fluorescent forked duplex, kinetic; further: on the % scale 0 is the no-effect control and ±100 the full control effect; nearly all actives have a fitted effect of over 55% in size
Target sequence (Q14191 whole entry, looked up): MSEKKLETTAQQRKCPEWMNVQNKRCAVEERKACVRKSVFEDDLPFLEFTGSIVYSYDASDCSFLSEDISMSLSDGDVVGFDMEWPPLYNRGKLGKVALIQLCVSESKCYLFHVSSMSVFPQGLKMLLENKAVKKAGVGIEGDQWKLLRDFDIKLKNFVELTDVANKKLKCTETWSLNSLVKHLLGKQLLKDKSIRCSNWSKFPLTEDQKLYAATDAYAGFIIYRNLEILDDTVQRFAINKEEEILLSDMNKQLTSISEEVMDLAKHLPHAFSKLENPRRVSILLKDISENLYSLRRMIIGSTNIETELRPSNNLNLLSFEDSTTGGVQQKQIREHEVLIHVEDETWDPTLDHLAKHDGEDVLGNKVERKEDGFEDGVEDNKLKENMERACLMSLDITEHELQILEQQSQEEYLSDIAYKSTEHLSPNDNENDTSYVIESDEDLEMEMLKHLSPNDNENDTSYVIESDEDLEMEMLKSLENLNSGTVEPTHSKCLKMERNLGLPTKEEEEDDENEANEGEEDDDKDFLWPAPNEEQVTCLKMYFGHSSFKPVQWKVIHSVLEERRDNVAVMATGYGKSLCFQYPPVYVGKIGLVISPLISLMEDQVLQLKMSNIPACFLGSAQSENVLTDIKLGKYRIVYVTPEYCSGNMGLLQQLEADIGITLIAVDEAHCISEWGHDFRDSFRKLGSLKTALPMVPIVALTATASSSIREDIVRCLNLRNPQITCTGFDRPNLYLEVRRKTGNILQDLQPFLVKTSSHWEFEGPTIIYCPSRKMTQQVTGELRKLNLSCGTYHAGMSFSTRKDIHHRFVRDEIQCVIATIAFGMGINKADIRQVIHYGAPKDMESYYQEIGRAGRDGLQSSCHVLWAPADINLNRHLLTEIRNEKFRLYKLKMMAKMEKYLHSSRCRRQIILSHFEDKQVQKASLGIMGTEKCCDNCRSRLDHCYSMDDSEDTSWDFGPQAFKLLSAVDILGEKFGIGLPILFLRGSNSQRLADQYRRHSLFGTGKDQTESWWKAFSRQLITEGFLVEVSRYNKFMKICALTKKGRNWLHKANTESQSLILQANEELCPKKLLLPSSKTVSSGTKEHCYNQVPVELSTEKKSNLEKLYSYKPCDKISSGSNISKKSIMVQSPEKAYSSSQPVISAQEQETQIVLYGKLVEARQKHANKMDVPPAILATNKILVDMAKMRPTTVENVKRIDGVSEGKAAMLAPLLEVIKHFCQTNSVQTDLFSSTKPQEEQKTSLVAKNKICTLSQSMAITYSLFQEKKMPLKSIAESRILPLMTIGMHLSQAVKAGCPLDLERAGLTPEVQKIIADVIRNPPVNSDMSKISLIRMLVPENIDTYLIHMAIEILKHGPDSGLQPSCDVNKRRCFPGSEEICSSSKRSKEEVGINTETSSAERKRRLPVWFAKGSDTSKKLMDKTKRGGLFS
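Fluorescence dequenching readout, ex 525 nm/em 598 nm, kinetic mode: forked duplex DNA (100 nM final) with adjacent fluorophore and quencher unwound by WRN (20 nM final) with 2 mM ATP. Compound preincubation 15 min, room temperature.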
PGK validate: TbPGK inhibition, hit validation; shares compounds with Pol kappa inh-1; TbPGK coupled GAPDH assay, Kinase-Glo luminescence; Potency, µM (top dose mostly 57.5 µM), inactives show at the top dose activity change, negative = inhibition, actives largely listed as inhibitors; 500 tested, 79% active; further: on the % scale 0 is the no-effect control and ±100 the full control effect; nearly all actives have a fitted effect of over 65% in size
POLI cherry-pick: Human Pol iota inhibitor confirmatory assay; shares compounds with Pol kappa inh-1; Pol iota primer extension, TAMRA/BHQ fluorescence; Potency, µM, most hits filed as inhibitors; 1,500 tested, 77% active; AID 720496
Pol kappa inh-2: confirmation of human DNA polymerase kappa inhibitors | purified Pol-kappa, fluorescent strand-displacement substrate | Potency, µM, hits mostly inhibitors | shares compounds with Pol eta inh-1 | 920 tested, 76% active
Pol eta inh-2: Pol eta (human) inhibition, cherry-pick confirmation; AID 720502; Pol eta primer extension, TAMRA/BHQ fluorescence, 10 min; 2,600 tested, 64% active; Potency, µM, hits mostly inhibitors; shares compounds with Pol eta inh-1
* = called active by the depositor; ? = inconclusive; / = no result given; [ ] = dose if it differs, or a comment. The call rests on the fitted dose curve; in most records, active means well fitted curve in the direction sought with a large enough effect; inconclusive means small, poorly fitted or top-dose-only effect, or another doubt; inactive means no such curve, though single readings can be large; an effect the other way counts as inactive or inconclusive. Potency means the concentration at half of the fitted maximal effect.

SMILES	Pol iota inh	Pol kappa inh-1	Pol eta inh-1	Pol beta inh	FEN1 inh	WRN inhibitor	POLI cherry-pick	Pol eta inh-2	others
COC(=O)C1CCN(C(=O)c2cc(-c3ccco3)nc3ccccc23)CC1	?	22µM*	8.9µM*	/	40µM*	50µM*	8.4*	15*	PGK validate=13µM*;Pol kappa inh-2=9.5*
COc1ccc(NC(=O)c2ccc(NC(=O)c3cccs3)cc2)cc1	-3%	-9%	0%	-6%	-5%	-31%	/	/
N#Cc1c(NC(=O)/C=C/C(=O)O)sc2c1CCN(Cc1ccccc1)C2	-27%	7%	28µM*	32µM*	-29%	-8%[11.6 µM]	47*	48*	Pol kappa inh-2=24*
O=C(O)c1ccc(-c2ccc(/C=C3\NC(=O)N(Cc4ccc(Cl)cc4)C3=O)o2)cc1Cl	1.4µM*	4.5µM*	1.3µM*	4.5µM*	28µM*	22µM*	/	/	PGK validate=5.8µM*
O=C1NN(c2ccccc2)C(=O)/C1=C\c1ccc(-c2cc([N+](=O)[O-])ccc2O)o1	16µM*	40µM*	20µM*	10µM*	?	-20%[11.6 µM]	?	27*
O=C(COC(=O)Cc1ccc(Cl)cc1)NCc1ccco1	22µM*	79µM*	8.9µM*	/	-14%	?	19*	19*	Pol kappa inh-2=11*
Cn1cccc1/C=N/NC(=O)C(O)c1ccccc1 (centres undefined)	14%	-5%	3%	8%	-1%	-3%	/	/
COc1ccc(NC(=O)Cn2cccc2)c(OC)c1	16%	4%	-16%	9%	4%	-3%	/	/
C/C(N)=C(/C#N)C(=O)CSc1nc2ccccc2c(=O)n1Cc1ccc(F)cc1	11µM*	79µM*	20µM*	7.9µM*	?	-17%[11.6 µM]	42*	48*	Pol kappa inh-2=38*
O=[N+]([O-])c1cc(Br)cc(C=Nc2ccc3c(c2)OCO3)c1O	?	?	79µM*	25µM*	?	-28%	/	76*
Cc1cc(NC(=O)CSc2nc3c(c(-c4cccnc4)c2C#N)CCC3)no1	28%	2%	?	1%	-21%	?	38*	/	Pol kappa inh-2=38*
O=C(OCCC12CC3CC(CC(C3)C1)C2)c1ccc(NCc2cc(O)ccc2O)cc1	79µM*	79µM*	?	/	?	?	/	/	PGK validate=16µM*
Cc1ccc(C(=O)NNC(=O)CSc2nnc3c(n2)[nH]c2ccc(F)cc23)cc1	11%	-1%	79µM*	5µM*	-9%	-14%	19*	?	Pol kappa inh-2=19*
CC1CCCCC1NC(=O)COC(=O)CN1C(=O)c2ccccc2C1=O (centres undefined)	19%	10%	-17%	/	7%	7%	/	/
Nc1ncc(N=Nc2cc(C(=O)O)ccc2Cl)s1	7.9µM*	79µM*	13µM*	?	?	-29%[11.6 µM]	60*	21*
Cc1ccc2nc(-c3ccccc3)cn2c1	37%	9%	-4%	8%	-9%	-13%	/	/	PGK validate=12µM*
O=c1cc(-c2ccc(O)cc2)oc2cc(O)c(C3OC(CO)C(O)C(O)C3O)c(O)c12 (centres undefined)	35µM*	40µM*	20µM*	8.9µM*	?	?	34*	24*
C[C@H]1CN([C@@H](C)CO)C(=O)CCCn2nncc2CO[C@@H]1CN(C)C(=O)Nc1ccc2c(c1)OCO2	/	/	-15%	/	/	-3%	/	/
O=C(O)COc1ccccc1/C=N/NC(=O)/C(=C\c1ccc2c(c1)OCO2)NC(=O)c1ccccc1	?	-8%	?	-15%	-14%	-16%[11.6 µM]	42*	?
COc1cc(C(=O)NCC(=O)OCC(=O)Nc2ncc(Cl)cc2Cl)cc(OC)c1OC	79%	2%	-6%	15%	2%	-15%	/	/
CC(C)C(C(=O)O)N1C(=O)/C(=C/C=C/c2ccco2)SC1=S (centres undefined)	1.1µM*	3.2µM*	0.79µM*	1.6µM*	18µM*	3.5µM*	/	/	PGK validate=2.6µM*
CCOC(=O)C1C(=O)C=C(c2ccc(C)cc2)CC1c1ccccc1 (centres undefined)	97%	-17%	-13%	4%	-3%	-5%	/	/
Cc1ccc(S(=O)(=O)N(CC(=O)O)Cc2ccco2)cc1	28µM*	?	18µM*	?	-16%	-32%	67*	19*
CCCCc1cc(=O)oc2c(CN3CCCC3)c(O)ccc12	14%	-5%	3%	-2%	1%	2%	/	/
O=C(Nc1ccc(S(=O)(=O)Nc2ncccn2)cc1)C12CC3CC(CC(Cl)(C3)C1)C2	?	?	18µM*	/	4%	-11%[11.6 µM]	/	30*	Pol kappa inh-2=17*
SMILES	Pol iota inh	Pol kappa inh-1	Pol eta inh-1	Pol beta inh	FEN1 inh	WRN inhibitor	POLI cherry-pick	Pol eta inh-2	others
Cc1noc(C)c1COc1ccc(C(=O)NCC(c2c(F)cccc2Cl)N(C)C)cc1 (centres undefined)	23%	-8%	-10%	/	5%	-3%	/	/
CCOC(=O)c1ccccc1NC(=O)N1CCCN(S(=O)(=O)c2ccc3c(ccn3CC)c2)CC1	-2%	-12%[60.1 µM]	-14%	-8%	9%	/	/	/
NCC(O)c1ccc(O)c(O)c1 (centres undefined)	35µM*	7.5µM*	?	35µM*	1%	-35%[57.1 µM]	47*	?
Cc1cccc(NC(=O)C(=O)NCC(c2cccnc2)N2CCc3ccccc32)c1C (centres undefined)	-3%	-9%	7%	6%	1%	/	/	/
COc1ccc(OCC(=O)Nc2nnc(S(=O)(=O)N3CCc4ccccc43)s2)cc1	10%	6%	?	9%	15%	/	/	/
Cc1cccc(C2CC3(CC(C)(C)NC(=S)N3)Oc3cc(O)ccc32)c1 (centres undefined)	14%	-15%	-3%	-22%	-6%	-11%	/	/
COc1ccc(NC(=O)c2cc(C)nc3ccccc23)cc1S(=O)(=O)N1CCOCC1	58%	-9%	8%	/	-3%	-22%	/	/
O=C(c1cccc2ccccc12)N1CCCCC1	7%	2%	-8%	38%	6%	12%	/	/
